Data: publication PMC13494018
Unmarked numbers belong to inactive results. How the calls were made is not given here.

B1: design_608_fd41b8f9-4da9-4c78-93ec-aaa316ed4933_1455_dldesign_0_cycle1_af2pred (protein)
chain: HMSELTKKTSDVISEAVKTSREAVKEAEKKDPALGEKLKEFYTKALLDAQDGDPFKGATELLKKAKADLAAVKAS
B2: design_608_fd41b8f9-4da9-4c78-93ec-aaa316ed4933_1151_dldesign_0_cycle1_af2pred (protein)
chain: SMAEEEKKEKEKKKAETLALNAKGLEAIDKGDFTTAAKLYEKAAEVAPTEELKKRAEKGAKAMKKLEKAAKE
B3: design_608_fd41b8f9-4da9-4c78-93ec-aaa316ed4933_1451_dldesign_0_cycle1_af2pred (protein)
chain: GSAAAAAAAAAAAIQAQQDKAMEYADEIYEKISKEVGKSTGIKVASDAFSYAMKTDFETGKKYGEEKEIKVIKEAKKK
B4: design_608_fd41b8f9-4da9-4c78-93ec-aaa316ed4933_1401_dldesign_0_cycle1_af2pred (protein)
chain: MEEEAKKYVEYTKKKAEEAKKNAKKAKEAGASQEAIQLFIDAAQYYLLAASAAENSPKYLPYAKEETKKGEELLKKGKKLFEEE
B5: design_608_fd41b8f9-4da9-4c78-93ec-aaa316ed4933_1632_dldesign_0_cycle1_af2pred (protein)
chain: EAEKKFKEAKKLASEAAEKLATLAAEAAFKGKEELAKEAREALKKLREKGKEAEKLYKEDPEKAAKVLKKAAEEALKKAEKLEKEL
B6: design_608_fd41b8f9-4da9-4c78-93ec-aaa316ed4933_1539_dldesign_0_cycle1_af2pred (protein)
chain: SKRKEAARIAAEIVRRGHRIGAALARTIGPAAGAATEATLEELADLALEDPEKGRELGEAAVAAAEAAIAAARAA
B7: design_608_fd41b8f9-4da9-4c78-93ec-aaa316ed4933_1906_dldesign_0_cycle1_af2pred (protein)
chain: DVKKEAEKLRDKGKERAKRRLEDAKKISPQYAEAAYEALEQASKNAKKLAEKYPEAKEIYEELAKYFEEQAKKAKEIAE
B8: design_608_fd41b8f9-4da9-4c78-93ec-aaa316ed4933_1100_dldesign_0_cycle1_af2pred (protein)
chain: ELAKEIEKFAEEAKERAKKGNPEEAREAYREFREKAKKIAEEDPSVAELASKKAAEVAEVAAEAIYKKLKE
B9: design_608_fd41b8f9-4da9-4c78-93ec-aaa316ed4933_1545_dldesign_0_cycle1_af2pred (protein)
chain: GSSVHKELADKLKKAIEEGEAAAKAGDVEKGKQIYADALGEVLGYPEASRQKLLDLPAKEGYEKAKKLLTNAYDGLSSLAKK
B10: design_608_fd41b8f9-4da9-4c78-93ec-aaa316ed4933_1719_dldesign_0_cycle1_af2pred (protein)
chain: DGYEKGKAVAERFKEDAEKIGNTEAAAEGLELLAEQWKAYAEKNTPEEAKEANKAAKEFKEEAKKYKEKAKA
B11: design_608_fd41b8f9-4da9-4c78-93ec-aaa316ed4933_1306_dldesign_0_cycle1_af2pred (protein)
chain: GKEEAEKILKEAKAKLDALAKENPALAPLAAEAKERIEKKYKKAIEADEKDPKQGKAAAEALKEFAKNAVAAVEKKK
B12: design_608_fd41b8f9-4da9-4c78-93ec-aaa316ed4933_1393_dldesign_0_cycle1_af2pred (protein)
chain: STVEEALAAAKKNIAAAKAAAAAGDFAAAAAALHEARENVSVIYANDKEKGEELRKEVTAVRAEIRAKEEAA
B13: design_608_fd41b8f9-4da9-4c78-93ec-aaa316ed4933_1103_dldesign_0_cycle1_af2pred (protein)
chain: SPQAAADALRAAQRLLREAGARAEAAGAQEAADLLRQASFALAGTGADEALALIDAAAAAYPEVAPLLDEARAAARAYGELLN
B14: design_608_fd41b8f9-4da9-4c78-93ec-aaa316ed4933_1756_dldesign_0_cycle1_af2pred (protein)
chain: AQKAVAEAAQAALIAKSAADVSKNIDAETLEEIAKEAKKAAEKAEKEAPEAKEVIEPAKKEAEKLEKIAKEKKA
B15: design_608_fd41b8f9-4da9-4c78-93ec-aaa316ed4933_1790_dldesign_0_cycle1_af2pred (protein)
chain: MEFIKEVSKKVHDTRFYLDSVALKASEEDRKKLEEMRKEVGELMLKAQKAYKEDPEEGKKLAEEALKKAEEAYKYAKSIEE
B16: design_608_fd41b8f9-4da9-4c78-93ec-aaa316ed4933_1483_dldesign_0_cycle1_af2pred (protein)
chain: METKRLSEAHRIAVRAAQAAGAAATTAAEKAAIAAAKFQAVDSDPEELIAILRATGAAFPKQAPHFDAAVAEIEKAIEEY
B17: design_608_fd41b8f9-4da9-4c78-93ec-aaa316ed4933_1810_dldesign_0_cycle1_af2pred (protein)
chain: MEELKKVVEETKEYAKKLIESDGFSLVGKSAYEAAEKALKEGNLEKAKEIYEKTKKMYERAEEYEKLAEEREKKYL
B18: design_608_fd41b8f9-4da9-4c78-93ec-aaa316ed4933_1350_dldesign_0_cycle1_af2pred (protein)
chain: SEAYKEFHEALQYATDAGYEYAKNPEEGKKELAKAEEHLKKAEELADPETAAKMREIYERRLAREKERAERLKKERN
B19: design_608_fd41b8f9-4da9-4c78-93ec-aaa316ed4933_998_dldesign_0_cycle1_af2pred (protein)
chain: SELAKKAIEHLKKAIELAKTDPKYAPQIIAAAKAAIAALEKGDYEKAYKEASKALSIAYAAGNKEAEEELSEALYYIVKASK
B20: design_608_fd41b8f9-4da9-4c78-93ec-aaa316ed4933_1798_dldesign_0_cycle1_af2pred (protein)
chain: NEAIKEAEKAAKEAKEAYKKAGEVSGETEKAERMIKRVEELLEAGKKDPSKAEKYKAQIEALRDHAKEVLKKAEAKKKA

Target: VTCN1, Q7Z7D3
Sequence (Q7Z7D3 whole entry): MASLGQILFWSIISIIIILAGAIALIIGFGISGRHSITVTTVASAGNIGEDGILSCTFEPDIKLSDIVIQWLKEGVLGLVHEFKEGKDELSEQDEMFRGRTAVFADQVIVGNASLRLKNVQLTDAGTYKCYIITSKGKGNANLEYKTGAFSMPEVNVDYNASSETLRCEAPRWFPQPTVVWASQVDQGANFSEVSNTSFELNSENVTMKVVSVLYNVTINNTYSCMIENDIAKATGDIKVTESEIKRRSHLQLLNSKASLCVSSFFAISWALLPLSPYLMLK

Binder	binding in a display sort
B1	not found
B2	not found
B3	not found
B4	not found
B5	not found
B6	not found
B7	not found
B8	not found
B9	not found
B10	not found
B11	not found
B12	not found
B13	not found
B14	not found
B15	not found
B16	not found
B17	not found
B18	not found
B19	not found
B20	not found
